This experiment can be described thus: probe aInhba binding on compound microarray – biochemical, small-molecule microarray, 635/667 nm fluorescence, primary screen (AID 1148).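 Further: score merges 667nm spot fluorescence with signal-to-noise for antibody binding to printed compounds.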 As to conditions: higher = more signal.
Compound `CC(C)C(O)C1C=CC2C(=O)NC(=O)C2N1Nc1ccccn1` (stereo unspecified) returned a composite z-score of -0.0421.

In turn, `C=CCC(OC(C)=O)[C@@H]1[C@@H](N(Cc2cccc3ccccc23)C(=O)c2ccc(-c3ccccc3)cc2)c2cc(OCCCO)ccc2N1C(=O)Cc1ccc2ccccc2c1` (stereo partly specified) returned a composite z-score of 0.0108.

Compound `COc1cc(CO)cc(I)c1O[C@H]1C=C(C(=O)NCCO)C[C@@H]2O[C@H]12` yielded a composite z-score of -0.0589.

`CC(C)[Si](C#CCCc1ccccc1)(O[C@H](c1ccccc1)c1cn(Cc2ccccc2)nn1)C(C)C` registered a composite z-score of -0.179.

`O=C1[C@H]2C=C(I)[C@H](C[C@@H]2c2ccccc2)[C@@]12CO2` showed a composite z-score of -0.0762.

Regarding `C=C(/C(=C/C[C@@H](OC(C)=O)c1cccc(OCCO)c1)c1cnc2ccccc2c1)C(C)C`, the composite z-score was 0.0013.

`COCCOC(=O)N1C(=O)[C@@]2(c3cc(C#CCC(C(=O)OC)C(=O)OC)ccc31)[C@H](C(=O)Nc1nc3ccccc3s1)[C@H]1C(=O)O[C@H](c3ccccc3)[C@H](c3ccccc3)N1[C@@H]2c1ccc(OCCO)cc1` came in with a composite z-score of 0.79.

`C=CCNC(=O)[C@H]1[C@@H]2C(=O)O[C@@H](c3ccccc3)[C@@H](c3ccccc3)N2[C@@H](c2ccc(OCCO)cc2)[C@]12C(=O)Nc1ccccc12` returned a composite z-score of -0.244.

Turning to `COC(=O)[C@@]1(Cc2ccc(F)cc2)[C@H]2c3cc(C(=O)N(C)C)n(CCc4ccc(O)c(O)c4)c3C[C@H]2CN1C(=O)c1ccccc1`, the composite z-score was 0.528.

Regarding `C=CC[C@@]12N=C(c3ccc(OCCCO)cc3)O[C@@H]1c1ccccc1N(CCC)C2=O`, the composite z-score was -0.0185.

`O=C(NC1CC1)[C@@H]1c2ccccc2C(=O)N(Cc2ccc(OC(F)(F)F)cc2)[C@H]1c1ccc(CO)cc1` came in with a composite z-score of -0.176.

For `COC(=O)[C@@]1(Cc2ccc(OC)cc2)[C@H]2c3cc(C(=O)N4CCCC4)n(Cc4ccc(C(F)(F)F)nc4)c3C[C@H]2CN1C(=O)c1ccccc1`, the composite z-score worked out at 0.225.

`CCC(CC)C(O)C1C=CC2C(=O)N(c3ccccc3)C(=O)C2N1Nc1ccccc1F` (stereo unspecified) showed a composite z-score of -0.0044.

Regarding `C=C(COC)C(=O)CC[C@@H](OC(C)=O)c1ccccc1OCCO`, the composite z-score was -0.0403.

In turn, `[N-]=[N+]=Nc1ccccc1[C@@H]1OC(c2ccc(OCCCO)cc2)=N[C@]1(CCS(=O)(=O)c1ccccc1)C(=O)NCC(O)CO` (stereo partly specified) gave a composite z-score of 0.0051.

In the case of `COCCCNC(=O)[C@@]1(Sc2ccc(C)cc2)CC(=O)N(Cc2ccccc2C(F)(F)F)[C@@H]1c1ccc(CO)cc1I`, the composite z-score is -0.111.

With `COc1ccc([Si](C)(C)[C@H]2[C@H](CC(=O)N3Cc4ccccc4C[C@H]3CO)O[C@@]3(C(=O)N(C)c4ccccc43)[C@@H]2C)cc1`, the composite z-score was determined as 0.0342.

The compound `CN1C(=O)C2C(C1=O)C1C=C(c3ccc(CO)cc3)C2C(C2CC2)N1C` (stereo unspecified) showed a composite z-score of -0.128.

The compound `COCCCNC(=O)[C@@]1(CCS(=O)(=O)c2ccccc2)COC(c2ccc(OCCCO)cc2)=N1` showed a composite z-score of 0.271.

Compound `COC(=O)[C@@]1(Cc2ccc(F)cc2)[C@H]2c3cc(C(=O)N4CCCC4)n(Cc4cc(F)cc5c4OCOC5)c3C[C@H]2CN1C(=O)c1ccccc1` came in with a composite z-score of 0.328.

As to `O=C1C[C@@](C(=O)NCc2ccccc2)(c2ccc([N+](=O)[O-])cc2)[C@@H](c2ccc(CO)cc2)N1C1CCCCC1`, the composite z-score worked out at 0.333.

`CCCCC(O)C1C=CC2C(=O)N(c3ccccc3)C(=O)C2N1Nc1ccc([N+](=O)[O-])cc1` (stereo unspecified) registered a composite z-score of 0.215.

Consider `CC1CC/C=C\[C@H]2OC34C=CCN(C(C)(C)C)C(=O)[C@H]3N(CCCO)C(=O)[C@@H]4C2C(=O)O1` (stereo partly specified), for which the composite z-score is -0.128.

`CCCCCC1=C2CNC(Cc3ccccc3)(C(=O)OC)C=C2C(C)C1=O` (stereo unspecified) gave a composite z-score of 0.222.

As for `CCOC(=O)C1=C[C@@H](C(C)(C)C)N(S(=O)(=O)c2ccc(C)cc2)[C@H]1c1ccc(C#N)cc1`, the composite z-score turned out to be 0.0785.

As to `COc1ccc([Si](C)(C)[C@@H]2[C@@H](CC(=O)N(CCO)Cc3ccccc3)O[C@]3(C(=O)N(Cc4ccc(I)cc4)c4ccccc43)[C@H]2C)cc1`, the composite z-score came to 1.22.

On to `C=CCNC(=O)[C@H]1[C@@H]2C(=O)O[C@@H](c3ccccc3)[C@@H](c3ccccc3)N2[C@@H](c2ccccc2OCCO)[C@]12C(=O)N(C(=O)OCCOC)c1ccc(C#Cc3ccc(OC)cc3)cc12`, for which the composite z-score is -0.149.

In turn, `CCOC(=O)C[C@H]1[C@H](OC(=O)c2cc3ccccc3oc2=O)[C@@H](NC(=O)CC(C)C)c2cc(OCCCO)ccc2N1C(=O)Cc1ccc(OC)cc1` returned a composite z-score of -0.128.

`O=C(NC1CC1)[C@@H]1c2ccccc2C(=O)N(CC23CC4CC(CC(C4)C2)C3)[C@H]1c1ccc(CO)cc1` displayed a composite z-score of 0.0697.

In the case of `C=CCN1C(=O)[C@@]2(O[C@@H](CCn3cc([C@H](O)c4ccccc4)nn3)[C@H]([Si](C)(C)c3ccc(OC)cc3)[C@H]2C)c2cc(N3C(=O)c4cccc5cccc3c45)ccc21`, the composite z-score was -0.128.

`CCOC(=O)C[C@H]1[C@H](OC(=O)c2ccccc2-c2ccccc2)[C@@H](NC(=O)c2ccc3ccccc3c2)c2cc(OCCCO)ccc2N1C(=O)Cc1ccc(OC)cc1`: the composite z-score is -0.128.

For the compound `COC(=O)[C@@]1(Cc2ccc(OC)cc2)[C@H]2c3cc(C(=O)N4CCCC4)n(Cc4ccc(Cl)c(C(F)(F)F)c4)c3C[C@H]2CN1C(=O)c1ccccc1`, the composite z-score was determined as 0.728.

`CCCC[C@H]1C[C@@H]1[C@@H]1N(C(C)=O)[C@H](c2cccc(OC)c2)CC12CC2` displayed a composite z-score of 0.0111.

Consider `COc1ccc(CCNC(=O)[C@@H]2c3ccccc3C(=O)N(Cc3ccccc3OC)[C@H]2c2ccc(CO)cc2)cc1`, for which the composite z-score worked out at 0.0028.

For the compound `O=C1C=C(c2ccccc2)C(=O)C2=C1CC([C@H]1Oc3ccccc3S(=O)(=O)N3CCC[C@@H]13)=CC2`, the composite z-score was -0.235.

`COCCOC(=O)N1C(=O)[C@@]2(c3cc(C#Cc4ccc(OC)cc4)ccc31)[C@H](c1ccc(OCCO)cc1)N1[C@H](c3ccccc3)[C@H](c3ccccc3)OC(=O)[C@H]1[C@@H]2C(=O)NC[C@H](O)c1ccccc1` displayed a composite z-score of 0.0301.
